ClpP mod: qHTS Assay for Activators of ClpP; ATP-dependent Clp protease proteolytic subunit (Bacillus subtilis (strain 168)), P80244; purified B. subtilis ClpP, FRET peptide cleavage, 20 min; Potency, µM (titrated, usually from 57.5 µM), inactives show at the highest dose activity change, negative = active; 340,000 compounds, 1.9% hits; AID 651965, 2013; active = well fitted falling curve with a large enough effect; inconclusive = small, poorly fitted or top-dose-only effect; inactive = no such curve, though single readings can be large or run the other way; note: the source files actives as falling curves though it sought activators and does not explain the sign; nearly all actives have a fitted effect of over 65% in size
Target sequence (P80244 whole entry, looked up): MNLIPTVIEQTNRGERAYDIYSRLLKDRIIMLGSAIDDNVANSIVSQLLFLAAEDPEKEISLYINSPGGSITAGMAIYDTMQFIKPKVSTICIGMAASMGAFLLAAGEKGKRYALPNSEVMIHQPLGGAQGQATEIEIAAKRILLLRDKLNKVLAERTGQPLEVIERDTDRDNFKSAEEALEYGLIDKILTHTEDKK
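FRET quenching reversal measured ClpP activation: 10 microg/mL B. subtilis ClpP at pH 8 with the FRET-FV decapeptide, read at 430 nm after 320 nm excitation. The 20-min minus 0-min signal was scaled between DMSO/no-enzyme wells and ADEP (5.8 microM final).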
TDP1 cell noCPT: qHTS for Inhibitors of human tyrosyl-DNA phosphodiesterase 1 (TDP1): qHTS in cells in absence of CPT; DT40 Tdp1-/- hTDP1 cells, no CPT, ATP luminescence, 48 h; AID 686978, 2013; Potency, µM (titrated, usually from 46.2 µM), for the others: at the top dose activity change, negative = growth inhibition, actives largely listed as inhibitors; 420,000 compounds, 15% hits; note: % is set by controls: 0 for no effect and ±100 for the full control effect; nearly all actives have a fitted effect of over 55% in size
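Cells were dispensed at 400 per well, compounds added by pin tool, plates incubated ≥48 hr at 37 °C, then CellTiter-Glo added for 30 min at room temperature before luminescence reading. Line: DT40 Tdp1-/- complemented with hTDP1; camptothecin omitted.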
TDP1 inh: qHTS Assay for Inhibitors of Tyrosyl-DNA Phosphodiesterase (TDP1); Tyrosyl-DNA phosphodiesterase 1 (Homo sapiens), Q9NUW8; recombinant TDP1, AlphaScreen DNA substrate cleavage; Potency, µM (highest dose often 130 µM), for the others: top-dose activity change, negative = inhibition, usual class: inhibitors; 350,000 compounds, 0.28% hits; AID 485290, 2010; note: % is set by controls: 0 for no effect and ±100 for the full control effect; nearly all actives have a fitted effect of over 40% in size
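Here, a 5' biotin and 3' phosphotyrosine-FITC DNA oligonucleotide reports Tdp1 activity: intact substrate bridges AlphaScreen beads, while cleavage leaves a 3' phosphate and drops signal. All incubations at room temperature.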
TDP1 cell CPT: qHTS for Inhibitors of human tyrosyl-DNA phosphodiesterase 1 (TDP1): qHTS in cells in presence of CPT; chicken DT40 Tdp1-/-;hTDP1 cells + 20 nM CPT, ATP luminescence, 48 h; Potency, µM (series often up to 46.2 µM), for inactives: at the top dose activity change, negative = growth inhibition, most hits filed as inhibitors; 420,000 compounds, 12% hits; note: % is set by controls: 0 for no effect and ±100 for the full control effect; nearly all actives have a fitted effect of over 55% in size
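Chicken DT40 Tdp1-/- cells complemented with human TDP1, 400 cells/well, exposed to compounds plus 20 nM camptothecin for at least 48 h at 37 C; viability read as ATP content by CellTiter-Glo luminescence.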
Active calls of the source: *; u = inconclusive; x = not tested or not shown; [ ] = dose if it differs, or a comment. Sampled rows, rich in hits. Any-hit rate of the full collection: about 17%. Unless noted, calls come from the whole dose curve; as a rule, active = well fitted curve in the direction sought with a large enough effect; inconclusive = small, poorly fitted or top-dose-only effect, or another doubt; inactive = no such curve, though single readings can be large; an effect the other way counts as inactive or inconclusive. Potency is the fitted concentration of half-maximal effect.

SMILES	ClpP mod	TDP1 cell noCPT	TDP1 inh	TDP1 cell CPT
O=C(CSc1nnc(CNc2ccc(F)cc2)o1)N1CCN(C(=O)c2ccco2)CC1	0%	-15%	7%	u
CCCCOc1ccc(C(=O)NCC(=O)OCCCOC(=O)CNC(=O)c2ccc(OCCCC)cc2)cc1	0%	-26%	x	u
C=CCn1c(SCC(=O)NC2CCCC2)nnc1-c1ccncc1	25µM*	0%	4%	3%
COc1ccccc1N(C)S(=O)(=O)c1ccc(C(=O)N2CCC2)cc1	-29%	u	-8%[0.505 µM]	u
CC1(Cc2cccc(C(F)(F)F)c2)C(=O)Nc2ccc(-c3ccc(F)c(Cl)c3)cc21 (stereo not drawn)	-8%	23µM*	x	u
CCOc1ccc(C(=O)N(Cc2cc(OC)c(OC)c(OC)c2)c2ccccn2)cc1	0%	21µM*	-2%	15µM*
Cc1nc(N2CCCC2)c2c(C(=O)N3CCN(c4cccc(Cl)c4)CC3)c(C)oc2n1	0%	u	0%	u
CC(=O)Nc1ccc(S(=O)(=O)N2CCN(Cc3csc(C)n3)CC2)cc1	2%	-14%	5%[56.1 µM]	7%
Cc1nn(C)c(C)c1CNC(=O)c1cc2n(n1)C(C(F)(F)F)CC(c1cccs1)N2 (stereo not drawn)	0%	5.8µM*	4%	10µM*
COc1ccc(NC(=O)c2cc(C3CCCCN3C(=O)c3cccs3)on2)c(C)c1 (stereo not drawn)	1%	21µM*	x	21µM*
COc1ccc(CN2CCC(CO)(Cc3cccc(C(F)(F)F)c3)CC2)cc1Cn1cccn1	2%	18µM*	9%	u
CC(C)Oc1cccc(-c2cc(C(=O)NC(=S)N(C)c3ccccc3C(=O)O)c3ccccc3n2)c1	6.3µM*	-25%	0%	-28%
c1ccc(-c2nc(-c3ccccc3)c(NC3CCCCC3)o2)cc1	x	x	6%	x
Cn1c(=O)[nH]c(=O)c2c1nc(N1CCCCC1)n2CCCSc1nnnn1-c1ccccc1	2%	u	5%	u
Cc1ccc(-c2noc(C3CC(=O)N(c4ccc5c(c4)OCCO5)C3)n2)cc1 (stereo not drawn)	0%	-5%	3%	-9%
CCN1CCCc2cc(CN(CCN3CCOCC3)C(=S)Nc3cccc(OC)c3)ccc21	-2%	21µM*	11%	u
CCN(CC)c1ccc(-c2nn3c(-c4n[nH]c5c4CCC5)nnc3s2)cc1	28µM*	0.65µM*	6%	0.92µM*
Cc1cccc(OCC(=O)Nc2ccccc2N2CCCC2)c1C	-3%	u	x	u
Brc1cccc(Cn2c(-c3cncs3)nc3ccccc32)c1	-11%	-29%	-5%	u
O=C(/C=C/c1ccc(S(=O)(=O)N2CCOCC2)cc1)N1CCN(c2ccc(F)cc2)CC1	x	3.7µM*	0%	7.3µM*
CCC(C)Cn1c(C)nc2ccccc21 (stereo not drawn)	-1%	10µM*	2%	u
O=C(Nc1ccc2nc(-c3ccco3)[nH]c2c1)c1cccs1	-2%	u	2%	21µM*
COc1ccc(/C=N/Nc2nnc(C)n2N)cc1OC(C)=O	0%	18µM*	x	8.2µM*
CCOC(=O)c1c(-c2ccccc2)csc1NC(=O)CSc1nnc(C)s1	-2%	u	0%	23µM*
Cc1ccc(C(=O)NNC(=O)c2ccc(-n3cncn3)c([N+](=O)[O-])c2)cc1	1%	-6%	7%	0%
SMILES	ClpP mod	TDP1 cell noCPT	TDP1 inh	TDP1 cell CPT
O.O=C([O-])CC([S-])C(=O)[O-].[Au+].[Na+].[Na+] (stereo not drawn)	x	0%	x	-22%
O=C(NCc1nc2ccccc2[nH]1)C1=C[C@H](C2CCCCC2)C[C@H](OCc2ccc(CO)cc2)O1	0%	16µM*	6%	12µM*
O=C(Nc1cccc(C(=O)O)c1)/C(=C\c1ccco1)NC(=O)c1ccc(Br)o1	x	12%	6%	-4%
Cc1c(O)cnc2nn(-c3ccccc3)c(=N)n12	5%	-7%	x	-1%
CC1CCCN(c2cc3c(cc2F)c(=O)c(S(=O)(=O)c2cccc(Cl)c2)cn3C)C1 (stereo not drawn)	-18%	23µM*	4%	u
CCOc1cc(-c2ccc3c(c2)OCO3)cc(=[O+]CC)c2c(C)oc(C)c12	-4%	14µM*	1%	u
O=C(O)c1cccc(N/N=C(\N=Nc2ccccc2)c2ccccc2)c1	-4%	-25%	15%	u
COc1ccc(Cl)cc1N1C(=NC(=O)C2CCCO2)SC2CS(=O)(=O)CC21 (stereo not drawn)	-1%	9%	3%	0%
Cc1ccc(S(=O)(=O)N(C)CC(=O)Nc2ccccc2)cc1	-2%	-21%	1%	-13%
Cc1ccc(OCC(=O)Nc2ccc(C(=O)Nc3ccccc3C(=O)O)cc2)cc1C	-3%	-2%	x	-15%
CCOCCCNC(=O)CN1C(=O)CCn2nc(-c3cccn3C)cc21	0%	7%	5%	8%
Fc1ccc(-c2cc(-c3ccccc3)c3c(n2)-c2cc(F)ccc2OC3)cc1	u	-15%	1%	-11%
CC1CN(C(=O)N2c3ccccc3Sc3ccccc32)CC(C)O1 (stereo not drawn)	-4%	12µM*	-3%	12µM*
O=C(Nc1nnc(SCC(=O)N2CCCc3ccccc32)s1)c1ccc2ccccc2c1	u	u	5%	-27%
COc1cccc(C2c3c(ncn(Cc4cccs4)c3=N)Oc3ccc4ccccc4c32)c1 (stereo not drawn)	x	x	5%	x
Cc1ccc2c(=O)c(C(=O)c3ccccc3)cn(CC(=O)Nc3ccccc3C)c2n1	0%	0%	5%	-13%
NC(=S)N/N=C/c1ncc(C(F)(F)F)cc1Cl	x	0.52µM*	7%	0.41µM*
CC(=O)Nc1ccccc1-c1nc2ccccc2n(C(C)C(=O)c2ccc(C)c(C)c2)c1=O (stereo not drawn)	-7%	u	14%	u
CCN(CC)CC#CCC(OC)(c1ccccc1)c1ccccc1	-2%	-13%	-2%	21%
CN(C)CC(O)COC(c1ccccc1)c1ccccc1 (stereo not drawn)	x	-11%	0%	-9%
Cc1ccc(-n2c(=O)c3ccc(C(=O)NCc4ccco4)cc3n(Cc3cccc(Cl)c3)c2=O)cc1	-6%	u	2%	-22%
CCCCCn1c(=O)c(-c2nc3ccccc3[nH]2)c(O)c2ccccc21	x	9.2µM*	3%	21µM*
CCc1ccc2c(c1)c(=O)c(C(=O)c1ccc(C)cc1)cn2CC(=O)Nc1ccc2c(c1)OCCO2	-1%	1%	x	-1%
CCCN1Cc2cccc(C(=O)Nc3ccc(C(C)=O)cc3)c2C1=O	-2%	-7%	2%	-5%
Nc1ccc(-c2nc3ccc(N)cc3o2)cc1	5%	u	2%	-29%

Screening results from PubChem.
